# According to the supplement of paper PMC11732987, “Enantioselective OTUD7B fragment discovery through chemoproteomics screening and high-throughput optimisation” (Communications Chemistry, 2025):
# Unmarked numbers belong to inactive results.
# Tests used:
# Assay in all cases: log2 ratio of Biotin-Ahx-Ub-VS probe labelling (fragment/DMSO); higher = less target engagement (more negative = stronger competition), active = hit call of the paper (q ≤ 0.05, log2 ratio ≤ -1)
# Conditions in all cases: compound concentration: 200 uM; treatment time: 3 h
# [1] = target: T1, OTUD6B (UniProt Q8N6M0)
# T1 sequence (whole entry): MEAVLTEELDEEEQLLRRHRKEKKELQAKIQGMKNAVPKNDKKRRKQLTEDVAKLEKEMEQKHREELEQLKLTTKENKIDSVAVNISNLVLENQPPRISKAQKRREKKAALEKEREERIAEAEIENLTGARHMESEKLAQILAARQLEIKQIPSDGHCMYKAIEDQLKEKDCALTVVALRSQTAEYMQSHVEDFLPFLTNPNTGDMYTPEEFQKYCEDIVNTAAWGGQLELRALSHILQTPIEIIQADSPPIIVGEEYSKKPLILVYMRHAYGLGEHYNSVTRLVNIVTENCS
# Outline: (§1)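 Average log2 ratios of fragment over vehicle were obtained by unpaired t-test from global-median-normalised Spectronaut label-free quantities. Proteins with ≥2 unique peptides were included. HEK293T lysate (495 µg per sample) was treated in triplicate with fragment at 200 µM or vehicle for 3 h, then with Biotin-Ahx-Ub-VS at 0.5 µM final for 1 h, and labelled DUBs were NeutrAvidin-enriched and run by diaPASEF LC-MS/MS.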
# [2] = target: T2, OTUD7B (UniProt Q6GQQ9)
# T2 sequence (whole entry): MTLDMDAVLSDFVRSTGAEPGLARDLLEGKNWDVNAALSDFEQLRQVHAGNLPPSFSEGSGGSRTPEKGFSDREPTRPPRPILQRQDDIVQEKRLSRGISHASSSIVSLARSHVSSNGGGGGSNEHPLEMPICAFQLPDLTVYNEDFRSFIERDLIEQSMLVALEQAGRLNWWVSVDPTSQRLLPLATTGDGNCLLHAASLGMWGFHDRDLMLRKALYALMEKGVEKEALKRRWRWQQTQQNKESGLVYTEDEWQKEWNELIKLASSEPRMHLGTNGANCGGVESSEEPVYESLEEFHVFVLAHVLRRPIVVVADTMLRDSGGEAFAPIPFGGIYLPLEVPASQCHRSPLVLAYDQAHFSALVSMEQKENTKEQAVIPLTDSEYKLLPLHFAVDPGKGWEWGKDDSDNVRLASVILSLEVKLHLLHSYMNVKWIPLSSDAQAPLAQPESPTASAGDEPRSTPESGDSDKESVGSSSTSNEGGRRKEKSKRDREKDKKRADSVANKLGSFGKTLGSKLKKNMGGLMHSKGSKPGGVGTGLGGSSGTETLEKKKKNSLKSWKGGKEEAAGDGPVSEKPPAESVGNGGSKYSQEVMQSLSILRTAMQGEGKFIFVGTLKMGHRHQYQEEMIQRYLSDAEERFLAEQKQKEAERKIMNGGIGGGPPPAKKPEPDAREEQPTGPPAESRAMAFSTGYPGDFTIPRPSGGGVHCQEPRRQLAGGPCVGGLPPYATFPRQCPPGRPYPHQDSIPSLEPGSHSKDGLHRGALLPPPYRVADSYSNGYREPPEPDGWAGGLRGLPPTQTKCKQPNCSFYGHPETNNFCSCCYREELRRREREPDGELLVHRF
# Outline: as §1
# [3] = target: PRPF8 (UniProt Q6P2Q9)
# Outline: as §1
# [4] = target: T3, PSMD7 (UniProt P51665)
# T3 sequence (whole entry): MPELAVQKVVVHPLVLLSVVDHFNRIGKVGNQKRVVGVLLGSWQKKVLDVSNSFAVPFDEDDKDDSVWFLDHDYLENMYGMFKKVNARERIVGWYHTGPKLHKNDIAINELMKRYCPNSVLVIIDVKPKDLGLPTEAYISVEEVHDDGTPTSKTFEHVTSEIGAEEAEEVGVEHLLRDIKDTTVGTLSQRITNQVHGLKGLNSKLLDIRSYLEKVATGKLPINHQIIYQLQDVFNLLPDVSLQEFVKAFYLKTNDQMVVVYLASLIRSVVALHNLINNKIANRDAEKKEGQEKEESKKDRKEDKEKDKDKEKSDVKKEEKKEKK
# Outline: as §1
# [5] = target: UCHL1 (UniProt P09936)
# Outline: as §1
# [6] = target: T4, UCHL3 (UniProt P15374)
# T4 sequence (whole entry): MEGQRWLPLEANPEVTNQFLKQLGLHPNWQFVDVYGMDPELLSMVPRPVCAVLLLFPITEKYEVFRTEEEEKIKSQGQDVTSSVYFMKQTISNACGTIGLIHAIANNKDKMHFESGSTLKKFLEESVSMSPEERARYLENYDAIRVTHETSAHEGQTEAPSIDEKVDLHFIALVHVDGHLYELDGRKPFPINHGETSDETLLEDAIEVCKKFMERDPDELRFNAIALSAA
# Outline: as §1
# [7] = target: T5, UCHL5 (UniProt Q9Y5K5)
# T5 sequence (whole entry): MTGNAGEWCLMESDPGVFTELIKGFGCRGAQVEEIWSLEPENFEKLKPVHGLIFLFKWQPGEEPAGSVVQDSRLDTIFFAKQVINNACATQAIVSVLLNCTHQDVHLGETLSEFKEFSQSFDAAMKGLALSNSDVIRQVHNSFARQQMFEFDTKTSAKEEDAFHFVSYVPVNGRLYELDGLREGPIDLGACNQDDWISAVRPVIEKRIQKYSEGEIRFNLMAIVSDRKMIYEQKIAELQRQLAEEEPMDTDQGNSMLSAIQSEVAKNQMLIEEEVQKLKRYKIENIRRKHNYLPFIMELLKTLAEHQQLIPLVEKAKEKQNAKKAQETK
# Outline: as §1
# [8] = target: USP10 (UniProt Q14694)
# Outline: as §1
# [9] = target: T6, USP15 (UniProt Q9Y4E8)
# T6 sequence (whole entry): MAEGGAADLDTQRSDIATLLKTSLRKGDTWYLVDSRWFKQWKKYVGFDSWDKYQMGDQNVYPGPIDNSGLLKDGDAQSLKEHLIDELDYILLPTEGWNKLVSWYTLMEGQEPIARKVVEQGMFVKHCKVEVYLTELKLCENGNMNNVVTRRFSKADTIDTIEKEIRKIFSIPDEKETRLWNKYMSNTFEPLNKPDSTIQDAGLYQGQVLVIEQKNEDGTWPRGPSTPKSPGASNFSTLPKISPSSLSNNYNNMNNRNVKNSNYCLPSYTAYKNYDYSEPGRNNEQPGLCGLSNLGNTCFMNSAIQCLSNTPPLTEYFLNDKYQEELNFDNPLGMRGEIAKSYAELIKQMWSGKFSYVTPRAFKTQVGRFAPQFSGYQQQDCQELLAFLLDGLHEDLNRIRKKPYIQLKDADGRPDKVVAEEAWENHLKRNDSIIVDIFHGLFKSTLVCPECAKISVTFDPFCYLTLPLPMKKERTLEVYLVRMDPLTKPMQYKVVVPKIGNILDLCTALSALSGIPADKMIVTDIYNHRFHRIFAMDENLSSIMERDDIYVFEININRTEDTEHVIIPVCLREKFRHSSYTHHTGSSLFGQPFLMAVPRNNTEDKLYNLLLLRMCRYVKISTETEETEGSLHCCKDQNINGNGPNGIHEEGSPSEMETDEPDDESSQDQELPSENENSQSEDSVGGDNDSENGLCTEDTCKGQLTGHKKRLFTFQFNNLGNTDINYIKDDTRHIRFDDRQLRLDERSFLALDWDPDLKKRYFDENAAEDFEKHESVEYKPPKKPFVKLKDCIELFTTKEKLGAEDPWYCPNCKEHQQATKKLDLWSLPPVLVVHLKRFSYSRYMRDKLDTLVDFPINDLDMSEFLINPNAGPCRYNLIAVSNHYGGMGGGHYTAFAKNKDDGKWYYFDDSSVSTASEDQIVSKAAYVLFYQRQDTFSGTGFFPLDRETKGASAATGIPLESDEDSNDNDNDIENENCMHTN
# Outline: as §1
# [10] = target: USP16 (UniProt Q9Y5T5)
# Outline: as §1
# Sequence of USP16 (Q9Y5T5 whole entry, looked up): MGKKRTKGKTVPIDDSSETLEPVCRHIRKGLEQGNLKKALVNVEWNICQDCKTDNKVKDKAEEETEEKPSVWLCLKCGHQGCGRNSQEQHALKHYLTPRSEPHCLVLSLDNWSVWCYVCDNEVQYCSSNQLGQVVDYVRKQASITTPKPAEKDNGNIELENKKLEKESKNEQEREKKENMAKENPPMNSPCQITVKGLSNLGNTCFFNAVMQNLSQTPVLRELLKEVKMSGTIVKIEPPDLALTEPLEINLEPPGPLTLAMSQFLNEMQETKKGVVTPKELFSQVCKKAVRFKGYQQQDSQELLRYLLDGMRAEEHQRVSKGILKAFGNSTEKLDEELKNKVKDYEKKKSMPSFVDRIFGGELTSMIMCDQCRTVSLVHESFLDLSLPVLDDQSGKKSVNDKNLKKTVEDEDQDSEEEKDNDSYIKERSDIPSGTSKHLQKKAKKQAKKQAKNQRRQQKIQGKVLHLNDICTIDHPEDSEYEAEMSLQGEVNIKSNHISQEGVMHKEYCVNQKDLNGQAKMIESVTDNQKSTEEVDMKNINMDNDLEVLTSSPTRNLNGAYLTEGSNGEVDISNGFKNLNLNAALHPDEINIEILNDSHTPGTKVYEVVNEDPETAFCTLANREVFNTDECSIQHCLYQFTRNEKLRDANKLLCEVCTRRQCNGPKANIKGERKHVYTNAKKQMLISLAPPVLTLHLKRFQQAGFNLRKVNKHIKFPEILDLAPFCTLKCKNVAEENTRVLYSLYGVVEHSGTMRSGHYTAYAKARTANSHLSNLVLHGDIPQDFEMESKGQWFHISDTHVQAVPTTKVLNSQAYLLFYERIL
# Sequence of UCHL1 (P09936 whole entry, looked up): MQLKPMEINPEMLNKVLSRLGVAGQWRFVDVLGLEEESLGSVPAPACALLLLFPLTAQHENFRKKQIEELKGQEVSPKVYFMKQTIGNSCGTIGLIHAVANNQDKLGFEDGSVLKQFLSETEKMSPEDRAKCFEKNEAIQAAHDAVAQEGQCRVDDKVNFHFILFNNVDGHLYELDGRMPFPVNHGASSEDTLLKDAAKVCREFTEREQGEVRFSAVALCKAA
# Sequence of USP10 (Q14694 whole entry): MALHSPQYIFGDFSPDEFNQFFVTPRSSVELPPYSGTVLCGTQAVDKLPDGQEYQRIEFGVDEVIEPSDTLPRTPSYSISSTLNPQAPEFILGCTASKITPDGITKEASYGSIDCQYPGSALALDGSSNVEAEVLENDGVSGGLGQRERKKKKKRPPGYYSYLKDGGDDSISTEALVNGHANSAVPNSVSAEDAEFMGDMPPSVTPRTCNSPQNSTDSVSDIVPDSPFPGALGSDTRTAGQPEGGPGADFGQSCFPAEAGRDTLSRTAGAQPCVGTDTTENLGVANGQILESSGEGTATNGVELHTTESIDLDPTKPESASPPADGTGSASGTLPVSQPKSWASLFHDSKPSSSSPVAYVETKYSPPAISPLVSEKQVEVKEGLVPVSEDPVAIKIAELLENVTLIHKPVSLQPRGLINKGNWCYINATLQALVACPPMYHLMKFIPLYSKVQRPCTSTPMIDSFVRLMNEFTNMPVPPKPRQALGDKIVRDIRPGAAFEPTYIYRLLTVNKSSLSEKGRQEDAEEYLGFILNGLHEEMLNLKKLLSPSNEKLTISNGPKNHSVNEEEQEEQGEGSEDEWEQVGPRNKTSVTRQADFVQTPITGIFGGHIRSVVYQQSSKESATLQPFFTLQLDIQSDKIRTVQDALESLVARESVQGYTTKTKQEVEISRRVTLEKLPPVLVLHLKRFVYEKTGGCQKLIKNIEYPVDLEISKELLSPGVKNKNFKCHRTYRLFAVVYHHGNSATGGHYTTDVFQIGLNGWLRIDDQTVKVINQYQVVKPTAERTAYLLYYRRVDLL
structure (smiles),measurement,setting,value
O=C(CCl)N(C1CCCC1)C1CCS(=O)(=O)C1 (stereo not given),log2 ratio of Biotin-Ahx-Ub-VS probe labelling,[1],-0.0743
same,log2 ratio of Biotin-Ahx-Ub-VS probe labelling,[2],-0.147
same,log2 ratio of Biotin-Ahx-Ub-VS probe labelling,[3],0.17
same,log2 ratio of Biotin-Ahx-Ub-VS probe labelling,[4],0.00755
same,log2 ratio of Biotin-Ahx-Ub-VS probe labelling,[5],-1.47 (active)
same,log2 ratio of Biotin-Ahx-Ub-VS probe labelling,[6],0.248
same,log2 ratio of Biotin-Ahx-Ub-VS probe labelling,[7],-0.176
same,log2 ratio of Biotin-Ahx-Ub-VS probe labelling,[8],-0.0694
same,log2 ratio of Biotin-Ahx-Ub-VS probe labelling,[9],-0.235
same,log2 ratio of Biotin-Ahx-Ub-VS probe labelling,[10],-0.121
